Values joined by “and” are separate entries in the source; they are usually repeats but may differ in a detail not shown here. Equal values may be shown once. Results filed as inconclusive are left out. Where a call stands in place of a potency, no number is given. Some structures have more than one record in an assay (separate samples or runs), and their calls can disagree. Active and inactive are the calls of the source. The call rests on the fitted dose curve.
Potency means the concentration at half of the fitted maximal effect.

This assay is described as follows: qHTS assay to identify small molecule agonists of the progesterone receptor (PR) signaling pathway - cell viability counter screen (AID 1346799). Further: nearly all actives have a fitted effect of over 45% in size. The following applies: PR-UAS-bla HEK293T viability, CellTiter-Glo luminescence, 16 h; series mostly up to 92.4 µM. An excerpt: National Center for Advancing Translational Sciences [NCATS]
NIH Chemical Genomics Center [NCGC]
U.S. Environmental Protection Agency [EPA]
National Institutes of Environmental Health Sciences [NIEHS]
National Toxicology Program [NTP]
U.S. Food and Drug Administration [FDA]
Progesterone receptor (PR), a nuclear hormone receptor, plays an important role in development, metabolic homeostasis and reproduction. It is activated by the steroid hormone progesterone. Endocrine disrupting chemicals (EDCs) and their interactions with steroid hormone receptors like PR causes disruption of normal endocrine function. To identify the compounds that stimulate PR signaling, a PR-UAS-bla GripTite cell line i.e. PR-UAS-bla HEK293T (Invitrogen, Carlsbad, CA, USA) containing a beta-lactamase reporter gene under the control of an UAS response element was used to screen Tox21 10K compound library. The cytotoxicity of the Tox21 compound library against the PR-bla cell line was tested in parallel by measuring the cell viability using CellTiter-Glo assay in the same wells.
Tox21 Assay Protocol Summary:
PR-UAS-bla HEK293T cells were dispensed at 3,000 cells/5 uL of assay medium containing 2% charcoal stripped FBS per well into black wall/clear-bottom 1536-well plates using a Multidrop Combi (ThermoFisher Scientific, Waltham, MA) dispenser. After the assay plates were incubated at a 37C and 5% CO2 for 6 hr, 23 nL of compounds dissolved in DMSO, positive controls or DMSO only was transferred to the assay plate by a Pintool station (Kalypsys, San Diego, CA). The plates were incubated at 37C and 5% CO2 for 16 hr. Then 1 uL of LiveBLAzer B/G FRET substrate was added using a Flying Reagent Dispenser (FRD, Aurora Discovery, San Diego, CA), the plates were incubated at room temperature for 2 hours, and fluorescence intensity was measured by an Envision plate reader (PerkinElmer, Shelton, CT). For cell viability readout that measures cytotoxicity, 4 uL/well of CellTiter-Glo reagent was added into the assay plates using a FRD. After 30 min incubation at room temperature, the luminescence intensity in the plates was measured using a ViewLux (PerkinElmer) plate reader.
For `C=CC(C)(CCC=C(C)C)OC(C)=O` (stereo not given), the Potency entry is “inactive”.

`CC(=O)C1(C)CC2=C(CCCC2(C)C)CC1C` (stereo not given): the Potency result is “inactive”.

`C=C(C)C1CC=C(C)CC1` (stereo not given): the Potency entry is “inactive”.

Consider `CCCCC/C=C/C=C/C=O`, for which the Potency result is “inactive”.

For the molecule `NC=O`, the Potency entry was “inactive”.

Turning to `CN(C)C(=N)N=C(N)N`, the Potency entry is “inactive”.

Take `Nc1ccc(Nc2ccccc2)cc1`: the Potency entry was “inactive”.

For the molecule `COC(=O)Nc1nc2ccc(S(=O)c3ccccc3)cc2[nH]1` (stereo not given), the Potency result was “inactive”.

`Nc1ccc(Cl)cc1Cl`: the Potency entry was “inactive”.

For `COC(=O)CCC(=O)OC`, the Potency result was “inactive”.

Take `C[Si](C)(C)O[Si](C)(C)C`: the Potency result is “inactive”.

Turning to `CC(C)(C)NC(=O)[C@H]1CC[C@H]2[C@@H]3CC[C@H]4NC(=O)C=C[C@]4(C)[C@H]3CC[C@]12C`, the Potency result is “inactive”.

Regarding `CCCCc1oc2ccccc2c1C(=O)c1cc(I)c(OCCN(CC)CC)c(I)c1`, the Potency is 19.5 µM (active) and 13.3 µM (active).

For the molecule `OC1CCCCCCCCCCC1`, the Potency entry is “inactive”.

For `Oc1ccc(O)cc1`, the Potency entry is “inactive”.

Take `Brc1cc(Oc2cc(Br)c(Br)c(Br)c2Br)c(Br)c(Br)c1Br`: the Potency is 2.18 µM (active) and inactive.

Take `CCOCCOCCO`: the Potency result is “inactive”.

With `Cc1ncc[nH]1`, the Potency result was “inactive”.

`c1ccc(Nc2ccccc2)cc1`: the Potency entry was “inactive”.

On to `OCCO`, for which the Potency result is “inactive”.

`CC(C)OB(OC(C)C)OC(C)C`: the Potency result was “inactive”.

With `CCC(C)(O)CCCC(C)C` (stereo not given), the Potency entry was “inactive”.

As for `OC(CCl)CCl`, the Potency entry was “inactive”.

Consider `O=Cc1ccccc1O`, for which the Potency entry was “inactive”.

As for `COC(=O)c1ccccc1`, the Potency entry was “inactive”.

`CC(=O)CC/C=C(\C)CCC=C(C)C`: the Potency result was “inactive”.

For the molecule `CCOC(=O)C(C#N)=C(c1ccccc1)c1ccccc1`, the Potency result was “inactive”.

`O=C1OC2(c3cc(Br)c(O)c(Br)c3Oc3c2cc(Br)c(O)c3Br)c2c(Cl)c(Cl)c(Cl)c(Cl)c21`: the Potency result is “inactive”.

Consider `CC(CCC(=O)O)(c1ccc(O)cc1)c1ccc(O)cc1`, for which the Potency entry was “inactive”.

For the molecule `c1cc(N(CC2CO2)CC2CO2)ccc1OCC1CO1` (stereo not given), the Potency result is “inactive”.

Take `c1ccc2c(c1)Oc1ccccc1S2`: the Potency entry is “inactive”.

For the molecule `CCCCC(CC)COC(=O)c1ccc(N(C)C)cc1` (stereo not given), the Potency result is “inactive”.

As to `c1ccc2c(c1)c1cccc3ccc4cccc2c4c31`, the Potency result is “inactive”.

Consider `CC1=CCC(C(C)(C)O)CC1` (stereo not given), for which the Potency result is “inactive”.

Take `CC(C)OC=O`: the Potency entry was “inactive”.

Turning to `Nc1ncnc2nc[nH]c12`, the Potency entry is “inactive”.

On to `O=C(/C=C/c1ccccc1)OCc1ccccc1`, for which the Potency result is “inactive”.

On to `Cc1cccc([N+](=O)[O-])c1C`, for which the Potency result was “inactive”.

In the case of `O=CCCCC=O`, the Potency result was “inactive”.

`O=c1oc(=O)c2cc3c(=O)oc(=O)c3cc12`: the Potency entry is “inactive”.

For the origin of these results see PubChem BioAssay (Tox21).
